Outcome and AC50 data for 23 molecules are collected here from PubChem BioAssay (EPA / NIEHS).

Test [1] has as its target Cellular tumor antigen p53 (Homo sapiens) (UniProt P04637). Nature of the test: TOX21_p53_BLA_p2_ratio: Tox21 HCT-116 p53 Agonism Beta-lactamase Assay, Ratio, Phase 2 (AID 2283592). A digest of the protocol:
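HCT116 p53-bla; 4000 cells/well; 5 h pre-incubation; cpd in DMSO, 217-fold dilution; 16 h 37C/5% CO2; CCF4-AM 2 h RT; Ex 405, Em 460/530 ratio; DMSO = baseline; positive fitting direction.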

Test [2] is described as follows: TOX21_p53_BLA_p3_viability: Viability Assessment in the Tox21 HCT-116 p53 Agonism Beta-lactamase Assay, Phase 3 (AID 2283593).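 Further: cells exposed to compound for 16 h before reading.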 The gist of the method: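 HCT-116 cells (4000/well) rested 5 h at 37C, then got DMSO compounds by pin tool (217-fold dilution) for 16 h at 37C, 5% CO2. After the bla read, CellTiter-Glo was added and luminescence read at 30 min, room temperature.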

The target of test [3] is Cellular tumor antigen p53 (Homo sapiens) (UniProt P04637). Nature of the test: TOX21_p53_BLA_p3_ratio: Tox21 HCT-116 p53 Agonism Beta-lactamase Assay, Ratio, Phase 3 (AID 2283596). The gist of the method: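 HCT116 p53-bla cells (4000/well) given compound in DMSO (217-fold dilution) after 5 h, incubated 16 h at 37C. CCF4-AM substrate 2 h at room temperature; 460/530 nm emission ratio, gain fitted against DMSO.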

Test [4] has the same target. Nature of the test: TOX21_p53_BLA_p5_ratio: Tox21 HCT-116 p53 Agonism Beta-lactamase Assay, Ratio, Phase 5 (AID 2283599). A digest of the protocol: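 HCT-116 cells carrying a p53-inducible beta-lactamase reporter were seeded at 4000 cells/well and dosed after 5 h with compound in DMSO (217-fold dilution). After 16 h at 37C, CCF4-AM substrate was added for 2 h, and the 460/530 nm emission ratio was scored as gain-of-signal versus DMSO.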

A short description of test [5]: TOX21_p53_BLA_p5_viability: Viability Assessment in the Tox21 HCT-116 p53 Agonism Beta-lactamase Assay, Phase 5 (AID 2283600). The gist of the method: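 4000 cells/well; 5 h pre-incubation; DMSO compounds pin-transferred, 217-fold dilution; 16 h, 37C/5% CO2; CCF4-AM 2 h RT; CellTiter-Glo 30 min RT; luminescence.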
The target in test [6] is Cellular tumor antigen p53 (Homo sapiens) (UniProt P04637). The test is described as follows: TOX21_p53_BLA_p4_ratio: Tox21 HCT-116 p53 Agonism Beta-lactamase Assay, Ratio, Phase 4 (AID 2283601). The gist of the method: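 HCT116 cells carrying an inducible beta-lactamase reporter were plated at 4000 cells/well, rested 5 h, then exposed to compounds in DMSO (217-fold dilution) for 16 h at 37C. CCF4-AM substrate was loaded 2 h at room temperature; 460/530 nm emission ratio scored gain-of-signal versus DMSO.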

Test [7] deals with Thyroid hormone receptor alpha (Rattus norvegicus) + Thyroid hormone receptor beta (Rattus norvegicus) (UniProt P18113+P63059). Nature of the test: TOX21_TR_LUC_GH3_Agonist_Followup: Tox21 GH3 Thyroid Hormone Receptor Agonism Luciferase Follow-Up Assay (AID 2283939). A digest of the protocol:
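Rat GH3 cells (1,500/well) in serum-free assay medium, treated with 15-point series, 92 uM to 5 nM final, for 24 h at 37C. Luciferase via ONE-Glo luminescence; gain of signal fitted against DMSO, T3 positive control.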

Test [8] has as its target THRA (gene 7067) (UniProt P10827). The test is described as follows: TOX21_TRA_COA_Agonist_Followup_ratio: Tox21 Thyroid Hormone Receptor alpha Agonism through Coactivator Recruitment Follow-Up Assay, Ratio (AID 2283948; active means hit-call score of the fitted dose curve at least 0.9, where 1 is the maximum; inactive means score below 0.9). A digest of the protocol: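 Follow-up specificity assay in which TRα ligand-binding domain, expressed as a GST fusion, recruits a fluorescein-labelled SRC-2 peptide. Energy transfer from a terbium anti-GST antibody gives the acceptor/donor ratio, fitted upward relative to DMSO.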

The target of test [9] is THRB (gene 7068) (UniProt P10828). The test is described as follows: TOX21_TRB_BLA_Agonist_Followup_ratio: Tox21 Thyroid Hormone Receptor beta Agonism Beta-lactamase (BLA) Follow-Up Assay, Ratio (AID 2283954). The gist of the method:
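Human TRβ LBD–GAL4 DBD fusion in GeneBLAzer UAS-bla HEK293T cells; 11 concentrations in triplicate, 18 h at 37°C/5% CO2, T3 as agonist control. CCF4-AM substrate 2 h at room temperature; 460:530 nm ratio fitted for gain of signal versus DMSO.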

Test [10] shares this target. Nature of the test: TOX21_TRB_COA_Agonist_Followup_ratio: Tox21 Thyroid Hormone Receptor beta Agonism through Coactivator Recruitment Follow-Up Assay, Ratio (AID 2283963; active means hit-call score of the fitted dose curve at least 0.9, where 1 is the maximum; inactive means score below 0.9). A digest of the protocol: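 Agonism is measured as coactivator recruitment in a purified-protein TR-FRET format, using GST-TRβ LBD at 5.0 nM, fluorescein-SRC-2 peptide at 200 nM and Tb-labeled anti-GST antibody at 2 nM. Values are 520:495 nm ratios relative to DMSO (0%) and T3 (100%).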

Test [11] addresses Retinoic acid receptor RXR-alpha (Homo sapiens) (UniProt P19793). Nature of the test: TOX21_TR_RXR_BLA_Agonist_Followup_ratio: Tox21 Thyroid Hormone Receptor beta Retinoid X Receptor alpha (RXRa) Agonism Beta-lactamase (BLA) Follow-Up Assay, Ratio (AID 2283968). A digest of the protocol:
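RXRa-UAS-bla HEK293T cells (GAL4 beta-lactamase reporter) were treated with compounds at 11 concentrations in triplicate for 16 h at 37C/5% CO2, then loaded with CCF4-AM substrate for 2 h at room temperature; activity is the 460:530 nm ratio versus DMSO baseline.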

Test [12] in a line: TOX21_p53_BLA_p4_viability: Viability Assessment in the Tox21 HCT-116 p53 Agonism Beta-lactamase Assay, Phase 4 (AID 2283597).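 Further: hits lower the luminescence signal meaning cytotoxicity.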 A digest of the protocol: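 Cells plated, 5 h pre-incubation; DMSO compounds pinned (217-fold dilution); 16 h, 37C/5% CO2; CCF4-AM 2 h RT; CellTiter-Glo 30 min RT; luminescence read.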
Test [13] can be described thus: ACEA_ER_AUC_viability: ACEA Biosciences xCELLigence Real-Time Cell Analysis on Estrogen Receptor Agonism for Viability (AID 2283782).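 Further: continuous compound exposure with impedance area under curve over 80 h; hit means loss of impedance signal meaning reduced cell growth or viability.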 The gist of the method: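 T-47D human breast cells in phenol red-free RPMI1640 with 10% charcoal-stripped FBS were dosed with an 8-point 1:4 dilution series from 100 uM top final concentration, in duplicate. Impedance-based growth was followed for 80 h; AUC analysed versus DMSO.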

Records with an inconclusive call do not appear. Activity calls are given as the source filed them. How the source made its calls, unless noted: active means hit-call score of the fitted dose curve at least 0.9, where 1 is the maximum; inconclusive means response in the unintended direction; inactive means score below 0.9.

For orientation: AC50 means the midpoint of the concentration-response curve, whichever way the signal moves.

Chain of Cellular tumor antigen p53 (Homo sapiens) (P04637 whole entry, looked up): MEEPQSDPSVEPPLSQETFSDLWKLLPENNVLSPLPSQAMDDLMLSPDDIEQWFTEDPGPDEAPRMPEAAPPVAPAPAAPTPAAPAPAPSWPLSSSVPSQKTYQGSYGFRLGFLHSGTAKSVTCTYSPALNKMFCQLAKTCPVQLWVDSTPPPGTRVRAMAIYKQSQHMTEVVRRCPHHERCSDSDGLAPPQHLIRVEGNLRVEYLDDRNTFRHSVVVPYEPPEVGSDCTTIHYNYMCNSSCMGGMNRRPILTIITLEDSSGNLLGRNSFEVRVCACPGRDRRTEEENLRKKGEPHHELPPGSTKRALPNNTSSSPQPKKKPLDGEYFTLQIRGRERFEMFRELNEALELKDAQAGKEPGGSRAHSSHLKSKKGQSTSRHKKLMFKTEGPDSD
Chain of THRB (gene 7068) (P10828 whole entry, looked up, the tested form may be a part): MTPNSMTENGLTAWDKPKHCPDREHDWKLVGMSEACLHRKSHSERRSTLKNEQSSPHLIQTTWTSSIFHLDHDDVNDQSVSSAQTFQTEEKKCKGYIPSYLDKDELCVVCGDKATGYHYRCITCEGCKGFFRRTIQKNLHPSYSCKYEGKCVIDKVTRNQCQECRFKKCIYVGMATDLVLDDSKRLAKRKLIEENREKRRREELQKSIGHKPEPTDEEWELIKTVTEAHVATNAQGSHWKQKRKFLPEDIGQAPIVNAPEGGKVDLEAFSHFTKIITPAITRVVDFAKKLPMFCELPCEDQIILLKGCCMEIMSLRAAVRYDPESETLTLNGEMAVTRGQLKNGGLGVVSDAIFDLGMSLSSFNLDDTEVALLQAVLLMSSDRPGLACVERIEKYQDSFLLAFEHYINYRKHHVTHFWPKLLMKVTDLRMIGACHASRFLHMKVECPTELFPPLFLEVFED
Chain of Retinoic acid receptor RXR-alpha (Homo sapiens) (P19793 whole entry, looked up, the tested form may be a part): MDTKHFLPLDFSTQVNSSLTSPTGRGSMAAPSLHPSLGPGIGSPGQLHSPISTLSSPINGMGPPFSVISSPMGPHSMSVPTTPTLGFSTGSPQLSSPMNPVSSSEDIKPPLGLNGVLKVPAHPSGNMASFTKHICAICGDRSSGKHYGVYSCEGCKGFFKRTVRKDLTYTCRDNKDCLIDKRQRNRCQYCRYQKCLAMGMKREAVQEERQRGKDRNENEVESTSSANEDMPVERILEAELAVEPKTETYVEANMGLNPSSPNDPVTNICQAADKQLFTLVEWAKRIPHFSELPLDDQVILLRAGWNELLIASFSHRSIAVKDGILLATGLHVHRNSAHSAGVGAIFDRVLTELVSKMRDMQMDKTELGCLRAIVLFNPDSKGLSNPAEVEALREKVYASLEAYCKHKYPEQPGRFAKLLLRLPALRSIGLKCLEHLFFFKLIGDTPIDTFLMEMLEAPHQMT
Chain of THRA (gene 7067) (P10827 whole entry, looked up, the tested form may be a part): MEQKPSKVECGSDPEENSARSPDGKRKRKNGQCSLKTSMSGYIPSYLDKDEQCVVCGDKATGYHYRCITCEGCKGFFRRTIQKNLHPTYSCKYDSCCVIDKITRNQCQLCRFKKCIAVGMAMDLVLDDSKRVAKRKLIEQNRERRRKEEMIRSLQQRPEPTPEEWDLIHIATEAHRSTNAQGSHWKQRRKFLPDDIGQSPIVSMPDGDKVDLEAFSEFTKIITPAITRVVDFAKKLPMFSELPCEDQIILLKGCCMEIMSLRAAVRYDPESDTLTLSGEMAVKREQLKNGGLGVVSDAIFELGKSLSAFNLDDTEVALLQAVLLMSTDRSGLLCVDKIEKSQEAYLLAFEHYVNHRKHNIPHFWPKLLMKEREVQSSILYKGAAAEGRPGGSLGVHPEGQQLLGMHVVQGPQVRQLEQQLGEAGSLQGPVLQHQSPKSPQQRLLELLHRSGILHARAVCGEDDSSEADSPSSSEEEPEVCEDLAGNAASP
Chain of Thyroid hormone receptor alpha (Rattus norvegicus) + Thyroid hormone receptor beta (Rattus norvegicus) (P63059 whole entry, looked up): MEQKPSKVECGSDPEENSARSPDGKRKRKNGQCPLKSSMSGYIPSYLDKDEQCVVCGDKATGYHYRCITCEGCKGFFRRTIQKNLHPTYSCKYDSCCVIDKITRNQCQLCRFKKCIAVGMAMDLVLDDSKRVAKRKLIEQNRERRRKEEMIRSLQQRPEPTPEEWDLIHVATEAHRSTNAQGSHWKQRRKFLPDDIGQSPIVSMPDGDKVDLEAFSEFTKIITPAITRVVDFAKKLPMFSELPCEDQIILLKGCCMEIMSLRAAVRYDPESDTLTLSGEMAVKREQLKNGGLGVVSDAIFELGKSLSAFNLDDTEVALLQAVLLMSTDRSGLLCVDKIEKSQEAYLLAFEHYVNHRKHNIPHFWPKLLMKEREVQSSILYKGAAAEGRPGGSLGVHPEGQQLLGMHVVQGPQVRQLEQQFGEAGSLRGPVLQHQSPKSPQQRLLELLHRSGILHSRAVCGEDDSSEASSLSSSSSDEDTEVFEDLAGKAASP
Chain of Thyroid hormone receptor alpha (Rattus norvegicus) + Thyroid hormone receptor beta (Rattus norvegicus) (P18113 whole entry, looked up): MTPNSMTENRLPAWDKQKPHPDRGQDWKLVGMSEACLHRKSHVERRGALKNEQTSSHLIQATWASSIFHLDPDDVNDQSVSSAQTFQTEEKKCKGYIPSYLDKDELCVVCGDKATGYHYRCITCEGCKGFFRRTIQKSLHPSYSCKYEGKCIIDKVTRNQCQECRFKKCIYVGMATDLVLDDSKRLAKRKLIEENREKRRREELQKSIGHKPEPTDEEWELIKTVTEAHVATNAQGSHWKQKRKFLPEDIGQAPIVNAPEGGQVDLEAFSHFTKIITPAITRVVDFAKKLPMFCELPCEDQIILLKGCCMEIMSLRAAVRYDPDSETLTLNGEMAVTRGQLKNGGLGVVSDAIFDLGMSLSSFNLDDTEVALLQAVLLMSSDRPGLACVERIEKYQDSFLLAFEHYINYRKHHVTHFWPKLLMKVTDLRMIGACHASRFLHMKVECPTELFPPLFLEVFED

Take `C=CC1CO1` (configuration not stated): the result in [1], in test [2], in [3], in [4], in [5] and in test [6] was inactive.
On to `CN(CCCN1c2ccccc2CCc2ccccc21)CC(=O)c1ccc(Cl)cc1`, for which the outcome in test [1], in test [2], in [3], in [4] and in test [6] was inactive.
Turning to `NCC(=O)CCC(=O)O`, the result in [1], in test [2], in test [3], in [4], in test [5] and in test [6] was inactive. Besides, the outcome in test [8], in test [9], in test [10] and in test [11] was inactive. In addition, the AC50 in [7] was 13.1 µM (active).
Consider `O=C(O)c1ccncc1`, for which the outcome in test [1], in test [2], in [3], in [4], in [5] and in test [6] was inactive.
On to `O=C1Nc2ccc([N+](=O)[O-])cc2C1=O`, for which the concentration at half-maximal activity (AC50) was 74.4 µM (active) in test [1], 85.2 µM (active) in [3], 82.1 µM (active) in test [4] and 72.8 µM (active) in test [6]. In addition, the outcome in test [2] and in test [5] was inactive.
On to `C=C1CC[C@@H]2[C@](C)(CO)[C@H](O)CC[C@@]2(C)[C@@H]1C/C=C1/C(=O)OC[C@H]1O`, for which the outcome in test [1], in [2], in test [3], in [4] and in [6] was inactive.
Consider `c1csc(SSc2cccs2)c1`, for which the outcome in test [1], in test [2], in test [3], in test [4] and in test [6] was inactive.
Take `CC(S)C(C)S` (configuration not stated): the result in test [1], in test [2], in test [3], in [4], in test [5] and in test [6] was inactive.
`N[C@H](CO)C(=O)O`: the outcome in test [1], in [2], in test [3], in [4], in [5] and in test [6] was inactive.
On to `CC(C)(C)C(=O)OCOC(=O)[C@@H]1N2C(=O)[C@@H](NC(=O)[C@H](N)c3ccccc3)[C@H]2SC1(C)C`, for which the outcome in test [1], in test [2], in [3], in test [4] and in [6] was inactive.
Turning to `COc1c(N2CCNC(C)C2)c(F)cc2c(=O)c(C(=O)O)cn(C3CC3)c12` (configuration not stated), the outcome in test [1], in test [2], in test [3], in [5] and in test [6] was inactive.
Take `O=c1[nH]c(=O)n([C@H]2C[C@H](O)[C@@H](CO)O2)cc1/C=C/Br`: the result in [1], in test [2], in test [3], in test [5] and in test [6] was inactive.
Consider `NC(N)=NCC1COC2(CCCCC2)O1` (configuration not stated), for which the result in [1], in [2], in test [3], in [5] and in [6] was inactive.
As for `O=C(Cl)c1ccc(F)c(Cl)c1`, the outcome in test [1], in [2] and in [12] was inactive.
`NCCCC[C@H](N)C(=O)O`: the result in test [1], in [2], in [3] and in test [6] was inactive.
Take `CCCCCCCC(=O)Oc1c(Br)cc(C#N)cc1Br`: in test [1], the AC50 was 67.3 µM (active). Further, the molecule was classed as inactive in [2], in test [3] and in test [6].
For the molecule `Nc1nnc(-c2cccc(Cl)c2Cl)c(N)n1`, the outcome in test [1], in [2], in test [3] and in test [6] was inactive.
Regarding `CCCCCCCCCCC(=O)O`, the result in test [1], in test [2], in test [12], in test [4] and in test [5] was inactive.
Take `COc1ccc(S(=O)(=O)N2c3ccc(Cl)cc3[C@@](O)(c3ccccc3Cl)[C@H]2C(=O)N2CCC[C@@H]2C(N)=O)cc1OC`: the result in test [1], in test [2], in [12] and in [4] was inactive.
Turning to `CCCC1C(=O)N2C(N(C)C)=Nc3ccc(C)cc3N2C1=O` (configuration not stated), the outcome in test [1], in test [2], in test [3] and in [5] was inactive.
With `Cc1ccc(O)c([N+](=O)[O-])c1`, the outcome in [1], in test [2] and in test [12] was inactive.
Regarding `NCCN1CCOCC1`, the outcome in test [1], in test [2], in test [3], in test [5], in test [6] and in [13] was inactive.
Take `C=CCn1c(=O)n([C@@H]2O[C@H](CO)[C@@H](O)[C@H]2O)c2nc(N)[nH]c(=O)c21`: the outcome in [1], in [2], in test [3] and in test [6] was inactive.
